Experimental data reported in ChEMBL document CHEMBL1961873, “Compounds: GSK PKIS; Assays: Nanosyn kinase panel” (2012).

Assays:
[1] = molecular target: Tyrosine-protein kinase receptor UFO (Homo sapiens) (UniProt P30530); settings: at 1 µM
[2] = molecular target: Tyrosine-protein kinase Blk (Homo sapiens) (UniProt P51451); settings: at 0.1 µM
[3] = molecular target: Tyrosine-protein kinase Blk (Homo sapiens) (UniProt P51451); settings: at 1 µM
[4] = molecular target: T1, Cytoplasmic tyrosine-protein kinase BMX (Homo sapiens) (UniProt P51813); settings: at 0.1 µM
T1 sequence (whole entry): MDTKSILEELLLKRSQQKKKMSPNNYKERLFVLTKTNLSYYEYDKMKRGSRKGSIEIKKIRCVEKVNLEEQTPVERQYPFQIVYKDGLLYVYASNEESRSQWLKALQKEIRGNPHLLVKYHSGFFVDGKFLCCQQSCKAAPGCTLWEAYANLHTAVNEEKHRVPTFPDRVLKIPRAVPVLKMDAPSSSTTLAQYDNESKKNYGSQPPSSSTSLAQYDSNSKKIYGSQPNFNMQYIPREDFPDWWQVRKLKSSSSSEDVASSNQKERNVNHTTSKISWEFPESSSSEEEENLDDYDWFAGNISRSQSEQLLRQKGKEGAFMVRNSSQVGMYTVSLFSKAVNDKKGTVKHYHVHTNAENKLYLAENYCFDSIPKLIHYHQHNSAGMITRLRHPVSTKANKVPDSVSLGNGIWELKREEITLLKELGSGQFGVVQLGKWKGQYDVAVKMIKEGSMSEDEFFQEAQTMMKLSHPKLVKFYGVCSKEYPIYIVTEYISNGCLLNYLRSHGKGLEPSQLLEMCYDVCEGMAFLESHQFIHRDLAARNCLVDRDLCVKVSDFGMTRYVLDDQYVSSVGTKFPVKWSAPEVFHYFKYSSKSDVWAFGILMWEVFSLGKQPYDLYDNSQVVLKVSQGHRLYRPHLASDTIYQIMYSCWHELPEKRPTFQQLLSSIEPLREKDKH

[5] = molecular target: T1, Cytoplasmic tyrosine-protein kinase BMX (Homo sapiens); settings: at 1 µM
[6] = molecular target: Protein-tyrosine kinase 6 (Homo sapiens) (UniProt Q13882); settings: at 0.1 µM
[7] = molecular target: Protein-tyrosine kinase 6 (Homo sapiens) (UniProt Q13882); settings: at 1 µM
[8] = molecular target: Tyrosine-protein kinase BTK (Homo sapiens) (UniProt Q06187); settings: at 0.1 µM
[9] = molecular target: Tyrosine-protein kinase BTK (Homo sapiens) (UniProt Q06187); settings: at 1 µM
[10] = molecular target: Tyrosine-protein kinase CSK (Homo sapiens) (UniProt P41240); settings: at 0.1 µM;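 note: value given is the averaged percent inhibition of CSK kinase activity, from the GSK PKIS kinase inhibitor set screening panel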
Sequence of Tyrosine-protein kinase CSK (Homo sapiens) (P41240 2-450 limits assumed): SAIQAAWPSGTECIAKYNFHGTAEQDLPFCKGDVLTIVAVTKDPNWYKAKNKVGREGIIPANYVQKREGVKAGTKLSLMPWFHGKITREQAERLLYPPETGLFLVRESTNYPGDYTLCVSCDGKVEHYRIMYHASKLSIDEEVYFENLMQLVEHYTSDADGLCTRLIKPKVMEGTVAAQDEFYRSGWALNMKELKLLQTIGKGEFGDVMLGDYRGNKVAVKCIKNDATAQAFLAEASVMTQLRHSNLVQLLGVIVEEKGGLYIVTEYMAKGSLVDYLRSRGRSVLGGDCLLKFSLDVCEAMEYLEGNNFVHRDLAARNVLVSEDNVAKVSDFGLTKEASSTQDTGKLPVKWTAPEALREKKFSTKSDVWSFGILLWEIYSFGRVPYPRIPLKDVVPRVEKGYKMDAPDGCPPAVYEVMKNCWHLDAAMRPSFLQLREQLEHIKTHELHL

Sequence of Tyrosine-protein kinase Blk (Homo sapiens) (P51451 2-505 limits assumed): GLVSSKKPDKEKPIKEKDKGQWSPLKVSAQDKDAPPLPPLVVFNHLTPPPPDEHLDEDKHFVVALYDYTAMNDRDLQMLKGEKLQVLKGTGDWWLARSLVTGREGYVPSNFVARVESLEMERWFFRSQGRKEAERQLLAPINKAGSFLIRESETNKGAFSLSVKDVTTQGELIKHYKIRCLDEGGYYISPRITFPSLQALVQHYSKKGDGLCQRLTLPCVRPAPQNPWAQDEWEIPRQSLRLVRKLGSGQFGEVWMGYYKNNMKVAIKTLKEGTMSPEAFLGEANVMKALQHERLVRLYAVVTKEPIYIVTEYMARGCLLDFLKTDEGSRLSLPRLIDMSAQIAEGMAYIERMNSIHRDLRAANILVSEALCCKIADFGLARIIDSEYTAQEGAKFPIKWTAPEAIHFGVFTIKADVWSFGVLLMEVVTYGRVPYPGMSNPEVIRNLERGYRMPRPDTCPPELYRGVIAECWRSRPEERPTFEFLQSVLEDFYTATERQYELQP
Sequence of Protein-tyrosine kinase 6 (Homo sapiens) (Q13882 whole entry, looked up): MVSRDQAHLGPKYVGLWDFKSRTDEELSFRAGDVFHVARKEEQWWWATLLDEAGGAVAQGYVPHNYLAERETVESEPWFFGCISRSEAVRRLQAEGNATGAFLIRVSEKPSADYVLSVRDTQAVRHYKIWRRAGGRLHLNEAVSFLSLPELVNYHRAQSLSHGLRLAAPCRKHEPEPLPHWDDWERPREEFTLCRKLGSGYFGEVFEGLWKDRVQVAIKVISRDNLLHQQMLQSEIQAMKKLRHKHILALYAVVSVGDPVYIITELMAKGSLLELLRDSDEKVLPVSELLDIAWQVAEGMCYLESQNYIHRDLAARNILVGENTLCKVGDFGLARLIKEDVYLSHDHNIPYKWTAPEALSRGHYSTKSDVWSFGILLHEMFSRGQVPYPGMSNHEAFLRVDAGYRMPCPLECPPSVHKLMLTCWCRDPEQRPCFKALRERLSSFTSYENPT
Sequence of Tyrosine-protein kinase BTK (Homo sapiens) (Q06187 whole entry): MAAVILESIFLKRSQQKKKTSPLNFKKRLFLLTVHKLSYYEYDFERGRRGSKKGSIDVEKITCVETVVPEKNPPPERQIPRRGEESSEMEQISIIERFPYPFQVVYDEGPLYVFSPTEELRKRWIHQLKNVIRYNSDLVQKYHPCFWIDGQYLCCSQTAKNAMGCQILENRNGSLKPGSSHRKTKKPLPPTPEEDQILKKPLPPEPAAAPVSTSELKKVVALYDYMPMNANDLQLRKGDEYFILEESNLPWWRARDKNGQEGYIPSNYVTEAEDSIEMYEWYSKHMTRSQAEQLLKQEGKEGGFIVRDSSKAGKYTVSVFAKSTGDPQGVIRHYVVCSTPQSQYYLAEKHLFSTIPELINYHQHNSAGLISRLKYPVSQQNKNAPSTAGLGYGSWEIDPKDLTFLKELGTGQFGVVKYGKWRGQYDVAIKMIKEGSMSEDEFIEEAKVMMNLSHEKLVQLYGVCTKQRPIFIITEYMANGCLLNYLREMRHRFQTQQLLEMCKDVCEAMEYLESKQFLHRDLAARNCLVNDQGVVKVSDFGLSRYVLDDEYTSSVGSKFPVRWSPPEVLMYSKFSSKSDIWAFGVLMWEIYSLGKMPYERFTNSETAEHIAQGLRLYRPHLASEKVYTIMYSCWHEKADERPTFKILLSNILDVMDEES
Sequence of Tyrosine-protein kinase receptor UFO (Homo sapiens) (P30530 whole entry): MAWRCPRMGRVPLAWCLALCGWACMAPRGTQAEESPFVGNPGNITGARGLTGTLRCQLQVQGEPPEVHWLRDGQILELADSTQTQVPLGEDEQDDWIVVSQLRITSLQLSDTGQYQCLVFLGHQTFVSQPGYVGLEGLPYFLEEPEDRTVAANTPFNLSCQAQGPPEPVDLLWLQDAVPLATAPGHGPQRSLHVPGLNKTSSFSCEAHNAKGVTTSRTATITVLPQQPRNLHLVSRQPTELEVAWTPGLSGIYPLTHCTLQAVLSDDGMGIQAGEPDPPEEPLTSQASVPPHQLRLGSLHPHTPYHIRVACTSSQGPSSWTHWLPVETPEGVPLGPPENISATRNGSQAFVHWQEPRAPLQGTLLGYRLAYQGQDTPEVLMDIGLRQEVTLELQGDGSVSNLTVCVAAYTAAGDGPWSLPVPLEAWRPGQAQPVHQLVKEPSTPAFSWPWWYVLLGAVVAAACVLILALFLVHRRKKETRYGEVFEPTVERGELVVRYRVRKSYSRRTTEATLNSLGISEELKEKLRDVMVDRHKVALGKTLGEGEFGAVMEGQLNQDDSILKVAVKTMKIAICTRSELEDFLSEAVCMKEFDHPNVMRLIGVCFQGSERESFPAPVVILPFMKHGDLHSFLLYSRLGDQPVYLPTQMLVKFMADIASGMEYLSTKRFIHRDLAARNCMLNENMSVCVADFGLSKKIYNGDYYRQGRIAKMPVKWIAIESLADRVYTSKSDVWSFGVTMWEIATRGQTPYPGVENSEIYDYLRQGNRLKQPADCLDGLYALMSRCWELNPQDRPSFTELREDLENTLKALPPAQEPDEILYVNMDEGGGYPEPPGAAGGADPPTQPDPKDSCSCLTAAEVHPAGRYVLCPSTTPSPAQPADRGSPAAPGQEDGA

Compound | inhibition [1] [%] | inhibition [2] [%] | inhibition [3] [%] | inhibition [4] [%] | inhibition [5] [%] | inhibition [6] [%] | inhibition [7] [%] | inhibition [8] [%] | inhibition [9] [%] | inhibition [10] [%]
CCn1c(-c2nonc2N)nc2c(C#CC(C)(C)O)nc(O[C@@H](CN)c3ccccc3)cc21 | 8.92 | -0.06 | 10.1 | 2.29 | -1.16 | -1.39 | -2.85 | -2.57 | -0.15 | -5
Nc1nonc1-c1nc2cnccc2n1C1CCCCC1 | 4.86 | -1.07 | 0.24 | 1.92 | -1.58 | -5.22 | -3 | -0.64 | -0.36 | -1.78
NS(=O)(=O)c1ccc(N/C=C2\C(=O)Nc3ccc4ncsc4c32)cc1 | 24.7 | 5.86 | 36.7 | 3.85 | 6.44 | 2.1 | 4.82 | -2.5 | 0.29 | 1.61
COc1cccc(COc2cc(-n3cnc4ccccc43)sc2C(N)=O)c1 | -0.71 | 0.3 | -1.09 | -0.68 | -1.24 | -0.05 | 1.34 | 0.36 | -0.76 | -1.48
Fc1ccc(-c2ncn(C3CCNCC3)c2-c2ccnc(Oc3ccccc3)n2)cc1 | -3.54 | -3.23 | -0.29 | 0.89 | 2.13 | 2.9 | 3.59 | -4.26 | -4.63 | 1.9
COc1cc(C=NNc2ncnc3c2cnn3Cc2ccccc2)ccc1O | 6.34 | 0.65 | 23.8 | 2.02 | 16.9 | -4.22 | -0.85 | -1.51 | -0.27 | -6.66
NS(=O)(=O)c1ccc(-c2ccc3c(NC(=O)C4CC4)n[nH]c3c2)cc1 | -2.63 | 1.89 | 6.01 | 4.98 | 3.87 | 0.27 | 1.67 | 1.8 | 1.47 | 6.64
CCn1c(-c2nonc2N)nc2c(C#CC(C)(C)O)ncc(OC[C@@H]3CCCN3)c21 | 0.17 | 2.44 | 1.76 | 1.21 | -0.7 | 3.05 | 2.47 | 0.66 | 1.17 | -1.37
NC(=O)c1sc(-n2cnc3cc(C(F)(F)F)ccc32)cc1OCc1ccccc1Br | 1.55 | 1.67 | 2.39 | -0.71 | 0.62 | 2.49 | 0.4 | 0.15 | -0.21 | -3.78
Cc1cc(-c2ccco2)cc(C)c1/C=C/c1cncc(-c2nn[nH]n2)c1 | 1.57 | 1.51 | 9 | 0.7 | 2.83 | 0.11 | 3.58 | 0.68 | 1.5 | 0.88
COc1cc2c(cc1Nc1nc(Nc3ccsc3C(N)=O)c3cc[nH]c3n1)N(C(=O)CN(C)C)CCC2 | 66.8 | 7.36 | 10.6 | 0.79 | 1.32 | 0.16 | 3.39 | 0.44 | 1 | -7.26
CCn1c(-c2nonc2N)nc2c(C#CCN)ncc(OCCCN)c21 | 7.15 | 0.22 | -2.12 | -0.45 | -3 | -6.06 | -3.37 | 2.31 | 2.06 | -0.42
COc1cccc(-n2ncc3c(N/N=C/c4ccncc4)ncnc32)c1 | 6.36 | 13.3 | 63.6 | 12.2 | 46.6 | 6.09 | 23.1 | -0.08 | 2.16 | 5.5
CCn1c(-c2nonc2N)nc2c(C#CC(C)(C)O)ncc(OCC3CCNCC3)c21 | -2.43 | -1.83 | -1.39 | -4.33 | 2.37 | 4.21 | 4.11 | -3.09 | -3.54 | 5.4
